Experimental data from PubChem BioAssay AID1053144 (Broad Institute, 2014).
About 160 (4.7%) of roughly 3,400 compounds were called active.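 How the source made its calls: active means fitted curve reaches 30% activation at a concentration no higher than the top valid tested dose, luminescence rising; inconclusive means no clear call, values can overlap the other calls; inactive means signal moving opposite to the expected increase, plus the rest.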 Not all results are given here. Potency and affinity values are given separately.

Assay: Wnt/beta-catenin signaling activators, dose response, cell-based, iPS-derived NPC, luciferase, Wnt3a, cherry-pick (AID 1053144);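 further: Wnt3a stimulus is conditioned medium from Wnt3a-transfected mouse L cells at 5% in well; 0% = neutral control wells and 100% = CHIR-99021 positive control wells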
Details: NPC TCF/LEF luciferase reporter, Wnt3a EC25, 24 h; series mostly up to 26 µM; activation: at the top concentration

activation, inactive:
Cc1ccc(C(=O)NC2=NCCS2)cc1 9.97%
COc1cccc(C(=O)NC2=NCCS2)c1 2.66%
Cc1cnc(C(=O)Nc2nnc(C(C)C)s2)cn1 7.46%
CCOC(=O)C1(NC(=O)C2(NC(=O)CN3C(=O)c4ccccc4C3=O)CCCC2)CCCC1 3.07%
O=c1c2ccccc2c(=O)n(-c2ccccc2)n1-c1ccccc1 0.139%
Cc1cccc(/C(N)=N/OC(=O)c2cccs2)c1 16.7%
Cc1cccc(/C(N)=N/OC(=O)c2ccncc2)c1 6.69%
CC(Sc1nncn1C)C(=O)Nc1ccc(N2CCCCC2)cc1 (stereo not given) 1.46%
O=C1c2ccccc2C(Nc2ccccc2)N1c1ccc(Cl)cn1 (stereo not given) 2.25%
COc1n[nH]c(C(=O)Nc2nc3ccccc3s2)c1[N+](=O)[O-] 13.5%
CN(C)S(=O)(=O)c1ccc(C(=O)NCCOc2ccccc2)cc1 11.9%
Cc1ccc(C(=O)CC(SCC(=O)O)c2ccc([N+](=O)[O-])cc2)cc1 (stereo not given) -14.7%
Cc1cc(C(=O)COC(=O)c2ccc(N)c([N+](=O)[O-])c2)c(C)n1Cc1ccc2c(c1)OCO2 5.38%
Nc1nc(Nc2ccccc2)sc1C(=O)c1ccccc1 19.5%
Cc1ccc2nc(NC(=O)c3ccc(Cl)s3)sc2c1 0.191%
Brc1ccc(-c2cn3ccccc3n2)cc1 14.5%
O=C(NCc1ccccn1)Nc1cccc(Cl)c1 8.88%
O=C(Nc1ccc(Cl)cc1)c1ccc(-c2ccccn2)s1 7.67%
CN(C)c1ccc(N=Nc2cccc(F)c2)cc1 3.61%
C(=N\NCc1ccccc1)/c1ccc2ncccc2c1 4.68%
CC(C)(CNC(=O)c1cccc(S(=O)(=O)N2CCCCC2)c1)N1CCOCC1 5.12%
Cc1ccc(CNC(=O)COC(=O)C2CCN(S(=O)(=O)c3cccs3)CC2)cc1 7.64%
O=C(N=Nc1c(O)[nH]c2ccccc12)c1ccc2c(c1)OCO2 5.2%
Oc1[nH]c2ccccc2c1N=Nc1ccccc1 6.5%
CCCCCn1c(CN2CCN(C(=O)c3ccco3)CC2)nc2c1c(=O)n(C)c(=O)n2C -1.47%
Cc1nnc(SCC(=O)c2ccc(Cl)cc2)n(N)c1=O 4.61%
O=C(CSc1nnc2ccccn12)c1ccc(Cl)cc1 5.28%
CCCCN(CC)C(=O)c1cc2cc3ccc(OC)cc3nc2o1 6.64%
Cc1ccc2nc(-c3ccc(NC(=O)CSc4nc(N)cc(=O)[nH]4)cc3)sc2c1 3.34%
Cc1ccc(C2(C)NC(=O)N(CC(=O)Nc3ccc(-c4nc5ccc(C)cc5s4)cc3)C2=O)cc1 (stereo not given) 2.88%
Cc1ccc2nc(-c3ccc(NS(=O)(=O)c4ccc(F)c(F)c4)cc3)sc2c1 -0.027%
Cc1cc(C)cc(N(CC(=O)Nc2ccc(-c3nc4ccc(C)cc4s3)cc2)S(C)(=O)=O)c1 -0.43%
Cc1ccc2nc(-c3ccc(NC(=O)COCC(=O)O)cc3)sc2c1 4.24%
CC1=CCC(C(=O)O)C(C(=O)Nc2ccc(-c3nc4ccc(C)cc4s3)cc2)C1 (stereo not given) 8.13%
Cc1ccc(C)c(-n2ccnc2SCC(=O)Nc2cccc(S(=O)(=O)NC3=NCCC3)c2)c1 10.6%
CCC(=O)Nc1c(C(=O)Nc2ccc3c(c2)OCCO3)oc2ccccc12 12.9%
N=c1cc(C2(O)CCCCC2)n2c(nc3ccccc32)s1 1.82%
Cc1ccnc(NC(=O)C2CC(=O)N(c3ccc4c(c3)OCCO4)C2)c1 (stereo not given) 3.35%
c1ccc(-c2nnc(-c3ccccn3)nn2)nc1 4.64%
CCC(=O)Nc1cc(C(=O)OCC(=O)c2ccccc2)ccc1C 18.1%
COC(=O)[C@H](CCSC)NC(=O)c1cccnc1SC 0.828%
O=C(CCN1C(=O)C2CCCCC2C1=O)Nc1nc2c(F)cc(F)cc2s1 (stereo not given) 11.7%
CN(c1ccc(C(=O)NCCSC(C)(C)C)cc1)S(=O)(=O)c1ccccc1 -1.26%
Cc1ccc(C)c(OCc2nc3ccccc3[nH]2)c1 14%
COc1ccc(NC(=O)N2CCCc3ccccc32)cc1 3.63%
COc1cccc(NC(=O)n2ncc3c(C)cccc32)c1 -11.3%
O=C(Cc1noc2ccccc12)Nc1ccccn1 12.4%
Cc1nc(C(C)NC(=O)CCc2nnc(CCCc3ccccc3)o2)c(C)s1 (stereo not given) 10.9%
c1ccc2nc(SCc3cn4ccccc4n3)cnc2c1 6.56%
CC(=O)Nc1ccc(-c2nc3ccccc3o2)cc1 7.88%
CC(=O)Nc1ccc2oc(-c3ccccc3)nc2c1 7.44%
O=C(N/N=C/c1ccc(F)cc1)c1ccccc1 6.49%
COc1ccc(C(=O)Cc2ccc3c(c2)OCO3)c(O)c1 11.2%
Cc1ccc(NC(=O)COc2ccc3c(c2)OCO3)c(Cl)c1 10.7%
Cc1ccc(/C=N/NC(=O)c2cccs2)cc1[N+](=O)[O-] 7.64%
COc1ccc(/C=N/Nc2ccc([N+](=O)[O-])cc2)cc1O 10.8%
Cc1c(C(=O)OCC(=O)NCC2CCCO2)cccc1[N+](=O)[O-] (stereo not given) 7.65%
Cc1cc(-c2nnc(-c3cccc(Cl)c3)o2)no1 14.5%
O=C(/C=C/c1ccc(O)cc1)c1ccccc1 15.6%
COc1ccc(/C=C/C(=O)c2ccccc2)c(OC)c1 8.57%
O=S(=O)(c1ccccc1)n1ccc(-c2cnc(-c3ccccc3)s2)n1 9.35%
CC(C)c1cc(C(=O)NCCc2ccccc2)no1 8.37%
O=C(Nc1cccnc1Cl)c1cc(-c2ccco2)on1 12.4%
COc1ccc(NC(=O)c2cc(-c3ccco3)on2)cc1 9.44%
O=C(Nc1ccc(F)c(Cl)c1)c1cc(-c2ccco2)on1 13.2%
Cc1ccc(NC(=O)/C=C/c2ccc3c(c2)OCO3)nc1 8.44%
COc1ccc(CNC(=O)Nc2cccc(C)c2)cc1 8.1%
Cc1ccc(SCC(=O)NC(=O)NCCC(C)C)c(C)c1 13.2%
Cc1ccc(OCC(=O)Nc2ccc(Cl)cc2)c([N+](=O)[O-])n1 17.6%
Cc1ccc(C(=O)CCC2CCCCC2=O)cc1 (stereo not given) 9.76%
Cc1ccc2nc(-c3cccc(NC(=O)c4ccc5c(c4)OCCO5)c3)oc2c1 7.37%
CCC(=O)Nc1cccc(-c2nc3ccc(C)cc3o2)c1 19.1%
O=[N+]([O-])c1ccccc1N/N=C1\CCc2ccccc21 8.32%
O=C(NCc1nnc(SCC(=O)N2CCCc3ccccc32)o1)c1c(F)cccc1Cl 10.2%
COc1ccc(N=Cc2c(O)[nH]c3ccccc23)cc1 13%
